Experiment [1] deals with Transcriptional activator Myb (Homo sapiens) (UniProt P10242). The experiment can be described thus: ATG_Myb_CIS: Attagene CIS-FACTORIAL HepG2 Assay for human Myeloblastosis (Myb) Proto-Oncogene Transcription Factor (AID 2282986). The settings on record: HepG2 Attagene CIS-FACTORIAL Myb reporter transcription; actives raise or lower the signal. The procedure, abridged: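 Transiently transfected HepG2 cells, treated 24 h. Reporter mRNA quantified by RT-PCR/capillary electrophoresis; bidirectional fit relative to DMSO.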
Chain of Transcriptional activator Myb (Homo sapiens) (P10242 whole entry, looked up): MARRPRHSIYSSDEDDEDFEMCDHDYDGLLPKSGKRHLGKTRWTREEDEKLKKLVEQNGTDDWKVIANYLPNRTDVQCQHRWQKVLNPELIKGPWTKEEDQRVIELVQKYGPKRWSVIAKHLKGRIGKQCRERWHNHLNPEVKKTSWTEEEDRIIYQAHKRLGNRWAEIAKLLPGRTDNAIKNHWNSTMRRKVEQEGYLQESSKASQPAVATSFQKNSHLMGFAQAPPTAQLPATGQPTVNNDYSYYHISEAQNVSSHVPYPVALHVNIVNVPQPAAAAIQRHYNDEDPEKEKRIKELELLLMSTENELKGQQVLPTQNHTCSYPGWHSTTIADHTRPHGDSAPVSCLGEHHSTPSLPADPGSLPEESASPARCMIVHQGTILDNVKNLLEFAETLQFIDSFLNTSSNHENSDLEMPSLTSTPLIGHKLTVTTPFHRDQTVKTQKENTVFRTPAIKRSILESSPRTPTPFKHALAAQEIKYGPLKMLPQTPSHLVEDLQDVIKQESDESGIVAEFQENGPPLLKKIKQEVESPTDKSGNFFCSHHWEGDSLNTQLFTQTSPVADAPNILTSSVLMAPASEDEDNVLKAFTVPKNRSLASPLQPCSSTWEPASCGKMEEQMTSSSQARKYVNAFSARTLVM

Experiment [2] addresses Nuclear respiratory factor 1 (Homo sapiens) (UniProt Q16656). The experiment can be described thus: ATG_NRF1_CIS: Attagene CIS-FACTORIAL HepG2 Assay for human Nuclear Respiratory Factor 1 (NRF1) Orphan Gene (AID 2282987). As to conditions: HepG2 NRF1 cis-element reporter, Attagene multiplex; actives raise or lower the signal. The procedure, abridged: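 Cells (HepG2, transient MRTU transfection) are exposed to compound for 24 h, then RNA isolated and reporter mRNA amplified and fluorescently labelled. Fragments are separated by capillary electrophoresis; signal change is fitted bidirectionally relative to DMSO.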

Experiment [3] is described as follows: ATG_NFI_CIS: Attagene CIS-FACTORIAL HepG2 Assay for human Nuclear Factor I (NFI) (AID 2282989). The settings on record: HepG2 cis-regulatory reporter, NFI response element transcription; actives raise or lower the signal. The procedure, abridged:
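Cells: human liver HepG2, transiently transfected with promoter-regulated reporter transcription units. Exposure 24 h. Detection: fluorescent RT-PCR products separated by capillary electrophoresis, normalised to DMSO negative control.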

Experiment [4] concerns the target Myc proto-oncogene protein (Homo sapiens) (UniProt P01106). The experiment can be described thus: ATG_Myc_CIS: Attagene CIS-FACTORIAL HepG2 Assay for human Myelocytomatosis (Myc) Proto-Oncogene Transcription Factor (AID 2282990). The settings on record: HepG2, Attagene cis-reporter transcription factor activity; actives raise or lower the signal. The procedure, abridged:
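Multiplexed cis-reporter transcription in HepG2 cells after 24 h chemical treatment. Reporter mRNA measured by RT-PCR and capillary electrophoresis fluorescence; activity fitted bidirectionally against DMSO control.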

The nature of experiment [5]: ATG_NF_kB_CIS: Attagene CIS-FACTORIAL HepG2 Assay for human Nuclear Factor Kappa B (NF-kB) (AID 2282991). As to conditions: HepG2 Attagene cis-factorial NF-kB reporter mRNA; actives raise or lower the signal. The essentials: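 Measures mRNA induction of an NF-kB-responsive cis-element reporter in HepG2 cells transfected with multiple reporter units, sampled 24 h post-dosing; quantified by fluorescence after RT-PCR and capillary electrophoresis, fitted for activation or inhibition against DMSO.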

Experiment [6] is described as follows: ATG_NRF2_ARE_CIS: Attagene CIS-FACTORIAL HepG2 Assay for human Nuclear Factor Erythroid 2 Related Factor 2 (NFR2) response to Antioxidant Response Elements (ARE) (AID 2282992). The settings on record: HepG2 Attagene ARE/NRF2 reporter, transcription factor activity; actives raise or lower the signal. The essentials: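 Readout: reporter mRNA quantified by RT-PCR plus FAM-labelled primer extension, HpaI digestion and capillary electrophoresis, 24 h after dosing transfected HepG2 cells. Gain or loss of signal is fitted bidirectionally against DMSO baseline.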

Experiment [7] in a line: ATG_Oct_MLP_CIS: Attagene CIS-FACTORIAL HepG2 Assay for human Octamer-Binding Transcription Factor (Oct) (AID 2282993). The settings on record: HepG2 Attagene cis-factorial Oct reporter, mRNA; actives raise or lower the signal. The procedure, abridged: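 HepG2, transient MRTU transfection, cis promoter elements; 24 h dosing; RT-PCR/CE fluorescence read-out of reporter mRNA; fit both directions vs DMSO.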

In experiment [8] the target is Cellular tumor antigen p53 (Homo sapiens) (UniProt P04637). Put plainly: ATG_p53_CIS: Attagene CIS-FACTORIAL HepG2 Assay for human p53 Transcription Factor (AID 2282994). As to conditions: HepG2 p53 cis-element reporter, Attagene mRNA; actives raise or lower the signal. The essentials:
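Read-out: reporter mRNA by RT-PCR plus capillary electrophoresis with fluorescence detection. Human HepG2 liver cells carried transfected multi-reporter cis-element constructs, dosed 24 h. Gain or loss of signal fitted bidirectionally against DMSO control.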

The nature of experiment [9]: BSK_3C_TissueFactor: BioMAP Diversity Plus: 3C Assay for Tissue Factor Biomarker Activity (AID 2282997). As to conditions: BioMAP 3C HUVEC, tissue factor biomarker readout; actives raise or lower the signal. The procedure, abridged: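 After a 24 h chemical exposure of primary human umbilical vein endothelial cells, Tissue Factor levels were quantified by ELISA.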
Experiment [10] is described as follows: BSK_3C_uPAR: BioMAP Diversity Plus: 3C Assay for Urokinase-type plasminogen activator receptor (uPAR) Biomarker Activity (AID 2282998). The settings on record: BioMAP 3C HUVEC, uPAR biomarker ELISA; actives raise or lower the signal. The essentials: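 A multiplexed primary-cell system built on human umbilical vein endothelium was used, with chemical present for 24 h before reading. Cell-surface uPAR was detected by ELISA; signal change in either direction counted against DMSO.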

Experiment [11] can be described thus: BSK_3C_VCAM1: BioMAP Diversity Plus: 3C Assay for Vascular cell adhesion molecule 1 (VCAM1) Biomarker Activity (AID 2282999). The settings on record: BioMAP 3C HUVEC, VCAM1 ELISA, cytokine-stimulated; actives raise or lower the signal. The essentials:
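Vascular primary endothelium (human umbilical vein) was exposed to chemicals and assayed 24 h later. VCAM-1 levels came from ELISA, with DMSO serving as baseline for bidirectional fitting.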
Background: An ELISA detects its analyte on a solid surface through an enzyme-linked reagent.

The nature of experiment [12]: BSK_4H_Eotaxin3: BioMAP Diversity Plus: 4H Assay for Eotaxin 3 Biomarker Activity (AID 2283000).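 Further: CCL26 protein level quantified by ELISA in parallel with SRB cytotoxicity check.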 The settings on record: primary human endothelial cells (HUVEC); actives raise or lower the signal. The essentials: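 Chemicals were added to human umbilical vein endothelium cultures, and Eotaxin-3 was quantified by ELISA at 24 h. Values were derived by bidirectional fitting with DMSO serving as negative control and activity baseline.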

Experiment [13] concerns the target human Peroxisome Proliferator-activated Receptor alpha (PPARa), PPARA (gene 5465) (UniProt Q07869). Put plainly: ATG_PPARa_TRANS: Attagene TRANS-FACTORIAL HepG2 Assay for human Peroxisome Proliferator-activated Receptor alpha (PPARa) (AID 2283001; active means hit-call score of the fitted dose curve at least 0.9, where 1 is the maximum). The essentials:
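Exposure: 24 h, transiently transfected HepG2 cells. Endpoint: GAL4-UAS reporter mRNA, RT-PCR with capillary electrophoresis fluorescence. Baseline: DMSO; increases fitted.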

The target of experiment [14] is human Peroxisome Proliferator-activated Receptor delta (PPARd), PPARD (gene 5467) (UniProt Q03181). The experiment can be described thus: ATG_PPARd_TRANS: Attagene TRANS-FACTORIAL HepG2 Assay for human Peroxisome Proliferator-activated Receptor delta (PPARd) (AID 2283002; active means hit-call score of the fitted dose curve at least 0.9, where 1 is the maximum). The essentials:
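Multiplexed trans-activation format: HepG2 liver cells expressing exogenous NR-Gal4 chimeras and GAL4-UAS reporters were exposed for 24 h. Reporter mRNA was detected by RT-PCR with capillary electrophoresis fluorescence; activity fitted as gain of signal relative to DMSO.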

Read-out in experiment [15]: Intercellular Adhesion Molecule 1 (ICAM1), ICAM1 (gene 3383)
Put plainly: BSK_3C_ICAM1: BioMAP Diversity Plus: 3C Assay for Intercellular Adhesion Molecule 1 (ICAM1) Biomarker Activity (AID 2283003). The settings on record: primary human endothelial cells (HUVEC); actives raise or lower the signal. The essentials: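 ELISA read-out of ICAM-1; HUVEC (primary human), 3C system, 24 h post-dosing; bidirectional fit vs DMSO baseline.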

Experiment [16] can be described thus: BSK_3C_Proliferation: Cell Proliferation Assessment in the BioMAP Diversity Plus: 3C Assay (AID 2283006). The settings on record: primary human endothelial cells (HUVEC). The essentials:
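HUVEC, sub-confluent; 48 h chemical exposure; 10% TCA fix, 0.1% SRB stain, A560 total protein. Gain or loss of signal fitted both directions vs DMSO control.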

In experiment [17] the target is Peroxisome proliferator-activated receptor gamma (Homo sapiens) (UniProt P37231). The experiment can be described thus: ATG_PPARg_TRANS: Attagene TRANS-FACTORIAL HepG2 Assay for human Peroxisome Proliferator-activated Receptor-gamma (PPARg) (AID 2283007; active means hit-call score of the fitted dose curve at least 0.9, where 1 is the maximum). The procedure, abridged:
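Gain-of-signal endpoint relative to DMSO, derived from reporter mRNA levels quantified by RT-PCR and capillary electrophoresis. Cells were HepG2 transiently expressing a chimeric NR-Gal4 construct with GAL4-UAS reporters, exposed to chemicals for 24 h.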

Experiment [18] concerns the target Nuclear receptor subfamily 1 group I member 2 (Homo sapiens) (UniProt O75469). Put plainly: ATG_PXR_TRANS: Attagene TRANS-FACTORIAL HepG2 Assay for human Pregnane X Receptor (PXR) (AID 2283008; active means hit-call score of the fitted dose curve at least 0.9, where 1 is the maximum). The procedure, abridged: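 Trans-factorial format: exogenous NR-Gal4 fusion activity, not endogenous factor, in transfected human HepG2 liver cells. After 24 h dosing, RNA isolated, reverse-transcribed, amplified and resolved by capillary electrophoresis; induction scored versus DMSO.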

Experiment [19] has as its target human Retinoic Acid Receptor beta (RARb), RARB (gene 5915) (UniProt P10826). Put plainly: ATG_RARb_TRANS: Attagene TRANS-FACTORIAL HepG2 Assay for human Retinoic Acid Receptor beta (AID 2283004; active means hit-call score of the fitted dose curve at least 0.9, where 1 is the maximum). The procedure, abridged: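 Transient transfection of HepG2 with multiple reporter units → chemical dosing, 24 h → total RNA isolation → RT with oligo(dT) → reporter-specific PCR, 6-FAM primer extension, HpaI digest → capillary electrophoresis. Positive direction vs DMSO control.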

Broadly, the AC50 is the midpoint of the concentration-response curve, whichever way the signal moves.

Results filed as inconclusive are left out. Calls of active or inactive are those of the source. How the source made its calls, unless noted: active means hit-call score of the fitted dose curve at least 0.9, where 1 is the maximum; inactive means score below 0.9.

Chain of human Peroxisome Proliferator-activated Receptor alpha (PPARa), PPARA (gene 5465) (Q07869 whole entry, looked up, the tested form may be a part): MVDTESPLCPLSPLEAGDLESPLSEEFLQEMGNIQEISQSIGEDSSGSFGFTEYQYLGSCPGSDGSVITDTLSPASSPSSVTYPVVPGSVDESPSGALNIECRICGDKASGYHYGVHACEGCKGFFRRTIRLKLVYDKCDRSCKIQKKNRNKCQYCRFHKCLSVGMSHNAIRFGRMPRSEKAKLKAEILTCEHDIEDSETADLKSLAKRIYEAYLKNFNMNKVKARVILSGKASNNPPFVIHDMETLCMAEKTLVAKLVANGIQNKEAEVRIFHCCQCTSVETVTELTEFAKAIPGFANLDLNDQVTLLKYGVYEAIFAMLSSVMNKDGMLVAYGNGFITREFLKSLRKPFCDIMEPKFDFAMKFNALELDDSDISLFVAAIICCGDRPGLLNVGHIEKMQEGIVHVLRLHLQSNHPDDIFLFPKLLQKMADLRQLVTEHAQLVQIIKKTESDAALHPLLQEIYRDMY
Chain of human Peroxisome Proliferator-activated Receptor delta (PPARd), PPARD (gene 5467) (Q03181 whole entry, looked up, the tested form may be a part): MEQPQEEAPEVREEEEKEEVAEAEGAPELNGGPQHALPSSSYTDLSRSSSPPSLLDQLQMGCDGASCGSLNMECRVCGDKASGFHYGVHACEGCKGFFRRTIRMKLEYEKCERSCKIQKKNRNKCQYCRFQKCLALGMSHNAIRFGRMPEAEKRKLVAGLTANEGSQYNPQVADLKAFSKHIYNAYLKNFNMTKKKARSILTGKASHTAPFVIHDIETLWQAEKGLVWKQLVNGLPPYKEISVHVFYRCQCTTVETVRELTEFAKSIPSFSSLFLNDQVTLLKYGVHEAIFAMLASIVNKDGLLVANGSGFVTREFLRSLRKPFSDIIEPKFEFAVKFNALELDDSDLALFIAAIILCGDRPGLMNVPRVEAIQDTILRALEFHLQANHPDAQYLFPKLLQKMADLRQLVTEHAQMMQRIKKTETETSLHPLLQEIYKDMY
Chain of Peroxisome proliferator-activated receptor gamma (Homo sapiens) (P37231 whole entry, looked up, the tested form may be a part): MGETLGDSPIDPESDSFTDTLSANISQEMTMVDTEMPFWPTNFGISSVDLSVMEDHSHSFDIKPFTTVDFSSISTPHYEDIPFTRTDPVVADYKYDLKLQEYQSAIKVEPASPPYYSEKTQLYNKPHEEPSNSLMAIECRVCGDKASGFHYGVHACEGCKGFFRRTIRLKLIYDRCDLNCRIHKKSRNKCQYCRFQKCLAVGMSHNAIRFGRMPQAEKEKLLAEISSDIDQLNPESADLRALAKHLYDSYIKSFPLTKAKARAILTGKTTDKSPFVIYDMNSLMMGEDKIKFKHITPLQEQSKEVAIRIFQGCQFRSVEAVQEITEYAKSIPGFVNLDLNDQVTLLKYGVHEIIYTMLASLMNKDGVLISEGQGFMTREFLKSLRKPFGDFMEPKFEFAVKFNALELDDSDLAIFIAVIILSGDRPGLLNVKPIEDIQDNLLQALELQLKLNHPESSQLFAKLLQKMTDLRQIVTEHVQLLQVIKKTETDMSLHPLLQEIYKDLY
Chain of Myc proto-oncogene protein (Homo sapiens) (P01106 whole entry, looked up): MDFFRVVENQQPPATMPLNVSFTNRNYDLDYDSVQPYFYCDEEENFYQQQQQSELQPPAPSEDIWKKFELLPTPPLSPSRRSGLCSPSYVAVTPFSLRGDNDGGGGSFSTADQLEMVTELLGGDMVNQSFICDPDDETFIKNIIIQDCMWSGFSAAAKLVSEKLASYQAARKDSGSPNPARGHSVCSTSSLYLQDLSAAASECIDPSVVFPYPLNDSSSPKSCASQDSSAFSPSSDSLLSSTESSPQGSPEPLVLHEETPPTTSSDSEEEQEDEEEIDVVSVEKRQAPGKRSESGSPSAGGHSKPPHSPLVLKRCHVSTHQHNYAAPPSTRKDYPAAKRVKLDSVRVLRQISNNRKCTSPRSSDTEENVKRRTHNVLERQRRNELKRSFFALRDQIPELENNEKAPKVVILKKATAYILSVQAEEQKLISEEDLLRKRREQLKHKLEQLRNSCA
Chain of Nuclear receptor subfamily 1 group I member 2 (Homo sapiens) (O75469 whole entry, looked up, the tested form may be a part): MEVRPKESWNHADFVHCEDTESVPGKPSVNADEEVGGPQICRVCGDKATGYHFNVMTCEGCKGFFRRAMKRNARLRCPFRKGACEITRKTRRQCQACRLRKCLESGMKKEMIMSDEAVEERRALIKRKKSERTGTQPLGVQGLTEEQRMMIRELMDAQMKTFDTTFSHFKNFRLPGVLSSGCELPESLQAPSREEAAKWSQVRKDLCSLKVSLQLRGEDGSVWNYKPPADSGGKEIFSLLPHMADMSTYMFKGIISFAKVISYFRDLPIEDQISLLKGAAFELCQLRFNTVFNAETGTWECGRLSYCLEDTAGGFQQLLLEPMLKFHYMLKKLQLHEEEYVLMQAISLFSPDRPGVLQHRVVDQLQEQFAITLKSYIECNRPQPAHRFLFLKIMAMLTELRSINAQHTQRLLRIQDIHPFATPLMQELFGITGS
Chain of Nuclear respiratory factor 1 (Homo sapiens) (Q16656 whole entry, looked up, the tested form may be a part): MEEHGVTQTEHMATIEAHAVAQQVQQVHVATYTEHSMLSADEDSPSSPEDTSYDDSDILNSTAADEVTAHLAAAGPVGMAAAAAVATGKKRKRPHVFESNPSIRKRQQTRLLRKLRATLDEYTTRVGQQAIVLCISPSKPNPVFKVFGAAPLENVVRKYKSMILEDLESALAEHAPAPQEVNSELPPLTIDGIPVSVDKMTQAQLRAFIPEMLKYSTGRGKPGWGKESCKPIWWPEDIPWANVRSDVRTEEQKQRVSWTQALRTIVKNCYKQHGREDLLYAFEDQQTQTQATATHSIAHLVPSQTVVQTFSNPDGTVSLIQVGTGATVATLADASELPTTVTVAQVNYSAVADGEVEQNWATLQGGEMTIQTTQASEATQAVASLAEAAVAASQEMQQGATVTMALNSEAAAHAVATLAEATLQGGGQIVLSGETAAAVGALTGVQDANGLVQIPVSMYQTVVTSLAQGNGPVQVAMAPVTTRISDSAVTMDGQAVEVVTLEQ
Chain of Cellular tumor antigen p53 (Homo sapiens) (P04637 whole entry, looked up): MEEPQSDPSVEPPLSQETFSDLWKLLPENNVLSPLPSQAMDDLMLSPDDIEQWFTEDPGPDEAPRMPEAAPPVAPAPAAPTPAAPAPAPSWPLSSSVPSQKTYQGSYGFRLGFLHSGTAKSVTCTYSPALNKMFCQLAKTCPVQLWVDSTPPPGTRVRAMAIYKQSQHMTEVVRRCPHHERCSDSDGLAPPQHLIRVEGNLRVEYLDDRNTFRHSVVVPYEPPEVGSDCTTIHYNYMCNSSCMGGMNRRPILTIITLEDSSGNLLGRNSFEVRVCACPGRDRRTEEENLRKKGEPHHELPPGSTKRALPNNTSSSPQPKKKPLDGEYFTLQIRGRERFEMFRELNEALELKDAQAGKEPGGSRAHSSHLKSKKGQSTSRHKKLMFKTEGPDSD
Chain of human Retinoic Acid Receptor beta (RARb), RARB (gene 5915) (P10826 whole entry, looked up): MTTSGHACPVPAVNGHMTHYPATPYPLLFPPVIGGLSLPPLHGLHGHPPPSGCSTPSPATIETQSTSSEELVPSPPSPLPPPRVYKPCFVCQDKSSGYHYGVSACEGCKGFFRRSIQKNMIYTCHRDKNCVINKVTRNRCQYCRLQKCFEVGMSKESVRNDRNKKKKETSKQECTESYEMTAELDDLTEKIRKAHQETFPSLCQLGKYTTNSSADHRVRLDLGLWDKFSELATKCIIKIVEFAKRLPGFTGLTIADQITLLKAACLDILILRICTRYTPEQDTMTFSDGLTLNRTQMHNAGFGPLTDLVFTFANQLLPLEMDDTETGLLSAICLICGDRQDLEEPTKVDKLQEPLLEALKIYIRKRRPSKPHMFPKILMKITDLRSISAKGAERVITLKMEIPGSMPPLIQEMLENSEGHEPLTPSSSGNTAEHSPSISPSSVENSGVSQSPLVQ

For `CCOP(=S)(OCC)SCS(=O)(=O)CC`, the molecule was called inactive in experiment [1], in experiment [2], in [3], in [4], in [5] and in [6]. Further, the molecule was called inactive in experiment [7], in experiment [8], in experiment [9], in experiment [10], in experiment [11] and in experiment [12]. For the same molecule, the call in experiment [13], in [14], in experiment [15], in experiment [16] and in experiment [17] was inactive. The half-maximal activity concentration (AC50) in [18] was 5.73 µM (active).
In the case of `CCC(C)(C)c1ccc(O)cc1`, the AC50 in experiment [1] was 46.1 µM (active); in experiment [6], 33.4 µM (active). Moreover, the result in experiment [2], in [3], in experiment [4], in experiment [5], in [7] and in experiment [8] was inactive. Also, the outcome in [9], in experiment [10], in [11], in experiment [12], in experiment [15] and in experiment [16] was inactive. The call in experiment [17] was inactive.
For the molecule `Cc1cccc(N)c1`, the outcome in [1], in experiment [2], in [3], in experiment [4], in experiment [5] and in [6] was inactive. Besides, the result in [7], in experiment [8], in experiment [9], in experiment [10], in experiment [11] and in experiment [12] was inactive. Moreover, the result in experiment [14], in experiment [15], in experiment [16] and in experiment [17] was inactive.
`CCN(CC)C1CCCCC1`: the call in experiment [1], in experiment [2], in experiment [3], in experiment [4], in experiment [5] and in experiment [6] was inactive. Besides, the result in experiment [7], in experiment [8], in [14] and in experiment [17] was inactive.
Regarding `O=P1(N(CCCl)CCCl)NCCCO1` (configuration not stated), the outcome in [1], in experiment [2], in [3], in experiment [4], in experiment [5] and in experiment [6] was inactive. Besides, the outcome in experiment [7], in [8], in experiment [9], in experiment [10], in experiment [11] and in experiment [12] was inactive. The outcome in [13], in experiment [14], in experiment [15], in experiment [16] and in experiment [17] was inactive.
On to `CC(C)(C)OOC(C)(C)C`, for which the outcome in experiment [1], in experiment [2], in experiment [3], in experiment [4], in [5] and in experiment [6] was inactive. Moreover, the outcome in experiment [7], in [8], in [9], in experiment [10], in [11] and in experiment [12] was inactive. In addition, the molecule was classed as inactive in experiment [14], in experiment [15] and in experiment [16].
For the molecule `FC(F)(F)c1ccc(Cl)cc1`, the call in experiment [1], in experiment [2], in [3], in experiment [4], in experiment [5] and in experiment [6] was inactive. The outcome in [7], in experiment [8], in [14], in experiment [19], in [17] and in experiment [18] was inactive.
In the case of `O=[N+]([O-])c1cc(Cl)ccc1Cl`, the result in experiment [1], in [2], in experiment [3], in experiment [4], in experiment [5] and in [6] was inactive. Also, the call in experiment [7], in [8], in [14] and in experiment [18] was inactive. Moreover, the AC50 in [17] is 16.1 µM (active).
Take `CCC1(c2ccccc2)C(=O)N=C(O)NC1=O` (configuration not stated): the result in experiment [1], in experiment [2], in experiment [3], in experiment [4], in experiment [5] and in experiment [6] was inactive. The molecule was called inactive in experiment [7], in [8], in [9], in [10], in experiment [11] and in [12]. Besides, the call in [13], in experiment [14], in [15], in [16], in experiment [17] and in experiment [18] was inactive.
